Source: PubChem BioAssay
The list is not random: actives were taken first. Their share in the collection is about 2.6%.
AmpC inh no det: Promiscuous and Specific Inhibitors of AmpC Beta-Lactamase (assay without detergent) | P00811 | AmpC nitrocefin hydrolysis, absorbance 480 nm, no detergent | Potency, µM (top dose mostly 28.7 µM), for inactives: at the highest dose activity change, negative = inhibition | 71,000 tested, 1.8% active; further: % of control where 0% means no effect
Target sequence (P00811 whole entry, looked up): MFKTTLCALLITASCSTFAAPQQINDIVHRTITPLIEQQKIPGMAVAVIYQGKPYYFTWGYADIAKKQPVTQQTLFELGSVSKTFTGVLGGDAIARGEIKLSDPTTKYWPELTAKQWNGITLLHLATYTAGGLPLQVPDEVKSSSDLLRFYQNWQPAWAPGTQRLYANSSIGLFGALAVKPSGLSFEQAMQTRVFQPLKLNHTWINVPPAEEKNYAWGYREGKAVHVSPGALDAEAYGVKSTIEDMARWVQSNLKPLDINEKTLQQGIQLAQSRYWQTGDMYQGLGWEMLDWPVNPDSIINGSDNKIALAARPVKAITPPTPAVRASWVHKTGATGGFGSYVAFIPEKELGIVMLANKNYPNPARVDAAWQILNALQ
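Enzyme, pH 7.0 phosphate. Compound titrations were pre-incubated with AmpC for 15 min at room temperature before nitrocefin (stock 800 uM) addition; product formation was recorded at 480 nm every 20 s for 4 min.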
LT uptake inh: qHTS Assay for Anthrax Lethal Toxin Internalization; Cells, anthrax lethal toxin internalization, FRET ratio (460/530); 70,000 tested, 0.67% active; Potency, µM (titrated, usually from 40 µM), for the others: at the highest dose activity change, negative = inhibition, hits mostly inhibitors; further: on the % scale 0 is the no-effect control and ±100 the full control effect; nearly all actives have a fitted effect of over 50% in size
Prx2 Sm inh: Schistosoma Mansoni Peroxiredoxins (Prx2); S. mansoni Prx2 activity coupled to TGR/GSH (TGR is thioredoxin glutathione reductase), NADPH fluorescence loss, qHTS; AID 448, 2006; Potency, µM; 65,000 tested, 0.07% active; Schistosoma mansoni peroxiredoxin 2 (Prx2)
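Prx2 activity was followed as the loss of NADPH fluorescence (ex 365/em 450 nm), read every 30 sec for 8 min after H2O2 start. The enzyme mix (50 nM Prx2, 25 nM TGR, GSH, NADPH; pH 7.4 phosphate buffer) was incubated with compound for 15 min at room temperature first.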
AmpC det inh: Promiscuous and Specific Inhibitors of AmpC Beta-Lactamase (assay with detergent); 71,000 tested, 0.09% active; purified AmpC, nitrocefin hydrolysis with detergent; Potency, µM (highest dose often 28.7 µM), without a hit: top-dose activity change, negative = inhibition; active means well fitted curve in the direction sought with a large enough effect; further: on the % scale 0 is the no-effect control and ±100 the full control effect
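E. coli AmpC (5.3 nM) in 20 mM phosphate pH 7.0 with 0.01% Triton X-100, preincubated 15 min RT with compound; nitrocefin (2 uL of 800 uM stock) hydrolysis followed by 480 nm absorbance every 20 s over 4 min.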
The depositor's hits bear a star; [ ] = dose if it differs, or a comment. Unless noted, the call rests on the fitted dose curve. Potency means the concentration at half of the fitted maximal effect.

Screening OC[C@@H]1O[C@@H](n2cnc3cncnc32)[C@@H](O)[C@H]1O returned AmpC inh no det 3%, LT uptake inh -1%, Prx2 Sm inh >57 and AmpC det inh -4%.
For CCCN1C(=O)c2cc(C(=O)NCCc3cccc(C)c3)ccc2C1O (configuration not stated) the results were AmpC inh no det 4µM*[single pt active], LT uptake inh inconclusive, Prx2 Sm inh >57 and AmpC det inh 17%.
For O=c1[nH]c2ccccc2n1CCCSCCCn1c(=O)[nH]c2ccccc21 the results were AmpC inh no det 27%, LT uptake inh inconclusive, Prx2 Sm inh >57 and AmpC det inh -3%.
Screening COc1ccc(-c2noc(-c3cc(C)cc(C)c3)n2)cc1OC returned AmpC inh no det 1.3µM*[single pt active], LT uptake inh -25%, Prx2 Sm inh >57 and AmpC det inh 8%.
Screening Cc1cc(NC(=O)C2CCCN(S(=O)(=O)c3c(C)noc3C)C2)n[nH]1 (configuration not stated) returned AmpC inh no det 4µM*[single pt active], LT uptake inh inconclusive, Prx2 Sm inh >57 and AmpC det inh 11%.
CC1=C(\C=C/C(C)=C/C=C\C(C)=C\C(=O)Nc2ccc(O)cc2)C(C)(C)CCC1 was read as AmpC inh no det 6%, LT uptake inh -8%, Prx2 Sm inh >57 and AmpC det inh 1%.
CCOC(=O)C1CCCN(c2c(NCCCN(C)c3ccccc3)c(=O)c2=O)C1 (configuration not stated) was read as AmpC inh no det 42%, LT uptake inh inconclusive, Prx2 Sm inh >57 and AmpC det inh 11%.
Screening S=C=Nc1cccc(C2(N3CCCCC3)CCCCC2)c1 returned AmpC inh no det 27%, LT uptake inh 13µM*, Prx2 Sm inh >57 and AmpC det inh 1%.
For Cc1ccc(S(=O)(=O)Nc2cccc(-c3cn4ccsc4n3)c2)cc1 the results were AmpC inh no det 6.3µM*, LT uptake inh inconclusive, Prx2 Sm inh >57 and AmpC det inh -1%.
O=C(Cn1c(=O)oc2cc(S(=O)(=O)N3CCCC3)ccc21)NC1CCCc2ccccc21 (configuration not stated) was read as AmpC inh no det 2µM*, LT uptake inh inconclusive, Prx2 Sm inh >57 and AmpC det inh 12%.
`Cc1ccccc1S(=O)(=O)Cc1ccc(C(=O)N2CC(C)CC(C)C2)o1` (configuration not stated) gave AmpC inh no det 4µM*[single pt active], LT uptake inh 3%, Prx2 Sm inh >57 and AmpC det inh 10%.
Screening Cc1nc(C)c(-c2csc(NCc3ccco3)n2)s1 returned AmpC inh no det 8%, LT uptake inh -2%, Prx2 Sm inh >57 and AmpC det inh 1%.
`CO[C@@H]1COC(=O)[C@H](COCc2ccccc2)NC(=O)C/C=C\[C@@H](C)[C@H](OC)COC(=O)[C@@H](C)NC(=O)C/C=C\[C@H]1C` gave LT uptake inh -2%[8 µM].
C[C@@]12CC[C@H]3[C@@H](CCC4=C(O)C(=O)CC[C@]43C)[C@H]1CCC2=O was read as AmpC inh no det 4%, LT uptake inh -2%, Prx2 Sm inh >57 and AmpC det inh -3%.
`NNc1c(C(N)=O)c2c(N)ncnc2n1[C@@H]1O[C@H](CO)[C@@H](O)[C@@H]1O` gave AmpC inh no det -12%[5.75 µM], LT uptake inh -11%[8 µM], Prx2 Sm inh >57 and AmpC det inh -3%[5.75 µM].
Screening Nc1ncnc2c1ncn2[C@@H]1O[C@@H](COP(=O)(O)OP(=O)(O)OP(=O)(O)OP(=O)(O)OC[C@@H]2O[C@@H](n3cnc4c(N)ncnc43)[C@@H](O)[C@H]2O)[C@H](O)[C@@H]1O returned AmpC inh no det 4%, LT uptake inh inconclusive, Prx2 Sm inh >57 and AmpC det inh -5%.
`COc1cc(OC)c(NC2c3ccccc3C(=O)N2c2cc(C)ccn2)cc1Cl` (configuration not stated) gave AmpC inh no det 82%, LT uptake inh -10%, Prx2 Sm inh >57 and AmpC det inh 9%.
For COc1ccc(NC(=O)c2nnn(Cc3cccc(F)c3)c2N)c(OC)c1 the results were AmpC inh no det 2.5µM*[single pt active], LT uptake inh -4%, Prx2 Sm inh >57 and AmpC det inh 11%.
